Experimental data from PubChem BioAssay AID1053205 (Broad Institute, 2014).
Potency and affinity values are given separately. Inconclusive results are not listed. The source made the active and inactive calls.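 How the source made its calls: active means compounds lowering the FRET ratio whose fitted half-maximal concentration is at most twice their top tested dose; inconclusive means flat partial drop between 30 and 70 percent, or bad fit; inactive means the rest.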

molecular target: Voltage-dependent L-type calcium channel subunit alpha-1D (Homo sapiens) (UniProt Q01668); assay: inhibitors of CaV1.3 ICDI-IQ binding, dose response, cell-based, HEK293, YFP-IQ/CFP-ICDI FRET, cherry-picks (AID 1053205); conditions: HEK293 YFP-IQ/CFP-ICDI FRET ratio, 10 min; series mostly up to 35 µM; FRET change, negative = inhibition: at the top concentration;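 further: 0% = median of neutral control wells and -100% = median of positive control wells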
Sequence (Q01668 whole entry, looked up): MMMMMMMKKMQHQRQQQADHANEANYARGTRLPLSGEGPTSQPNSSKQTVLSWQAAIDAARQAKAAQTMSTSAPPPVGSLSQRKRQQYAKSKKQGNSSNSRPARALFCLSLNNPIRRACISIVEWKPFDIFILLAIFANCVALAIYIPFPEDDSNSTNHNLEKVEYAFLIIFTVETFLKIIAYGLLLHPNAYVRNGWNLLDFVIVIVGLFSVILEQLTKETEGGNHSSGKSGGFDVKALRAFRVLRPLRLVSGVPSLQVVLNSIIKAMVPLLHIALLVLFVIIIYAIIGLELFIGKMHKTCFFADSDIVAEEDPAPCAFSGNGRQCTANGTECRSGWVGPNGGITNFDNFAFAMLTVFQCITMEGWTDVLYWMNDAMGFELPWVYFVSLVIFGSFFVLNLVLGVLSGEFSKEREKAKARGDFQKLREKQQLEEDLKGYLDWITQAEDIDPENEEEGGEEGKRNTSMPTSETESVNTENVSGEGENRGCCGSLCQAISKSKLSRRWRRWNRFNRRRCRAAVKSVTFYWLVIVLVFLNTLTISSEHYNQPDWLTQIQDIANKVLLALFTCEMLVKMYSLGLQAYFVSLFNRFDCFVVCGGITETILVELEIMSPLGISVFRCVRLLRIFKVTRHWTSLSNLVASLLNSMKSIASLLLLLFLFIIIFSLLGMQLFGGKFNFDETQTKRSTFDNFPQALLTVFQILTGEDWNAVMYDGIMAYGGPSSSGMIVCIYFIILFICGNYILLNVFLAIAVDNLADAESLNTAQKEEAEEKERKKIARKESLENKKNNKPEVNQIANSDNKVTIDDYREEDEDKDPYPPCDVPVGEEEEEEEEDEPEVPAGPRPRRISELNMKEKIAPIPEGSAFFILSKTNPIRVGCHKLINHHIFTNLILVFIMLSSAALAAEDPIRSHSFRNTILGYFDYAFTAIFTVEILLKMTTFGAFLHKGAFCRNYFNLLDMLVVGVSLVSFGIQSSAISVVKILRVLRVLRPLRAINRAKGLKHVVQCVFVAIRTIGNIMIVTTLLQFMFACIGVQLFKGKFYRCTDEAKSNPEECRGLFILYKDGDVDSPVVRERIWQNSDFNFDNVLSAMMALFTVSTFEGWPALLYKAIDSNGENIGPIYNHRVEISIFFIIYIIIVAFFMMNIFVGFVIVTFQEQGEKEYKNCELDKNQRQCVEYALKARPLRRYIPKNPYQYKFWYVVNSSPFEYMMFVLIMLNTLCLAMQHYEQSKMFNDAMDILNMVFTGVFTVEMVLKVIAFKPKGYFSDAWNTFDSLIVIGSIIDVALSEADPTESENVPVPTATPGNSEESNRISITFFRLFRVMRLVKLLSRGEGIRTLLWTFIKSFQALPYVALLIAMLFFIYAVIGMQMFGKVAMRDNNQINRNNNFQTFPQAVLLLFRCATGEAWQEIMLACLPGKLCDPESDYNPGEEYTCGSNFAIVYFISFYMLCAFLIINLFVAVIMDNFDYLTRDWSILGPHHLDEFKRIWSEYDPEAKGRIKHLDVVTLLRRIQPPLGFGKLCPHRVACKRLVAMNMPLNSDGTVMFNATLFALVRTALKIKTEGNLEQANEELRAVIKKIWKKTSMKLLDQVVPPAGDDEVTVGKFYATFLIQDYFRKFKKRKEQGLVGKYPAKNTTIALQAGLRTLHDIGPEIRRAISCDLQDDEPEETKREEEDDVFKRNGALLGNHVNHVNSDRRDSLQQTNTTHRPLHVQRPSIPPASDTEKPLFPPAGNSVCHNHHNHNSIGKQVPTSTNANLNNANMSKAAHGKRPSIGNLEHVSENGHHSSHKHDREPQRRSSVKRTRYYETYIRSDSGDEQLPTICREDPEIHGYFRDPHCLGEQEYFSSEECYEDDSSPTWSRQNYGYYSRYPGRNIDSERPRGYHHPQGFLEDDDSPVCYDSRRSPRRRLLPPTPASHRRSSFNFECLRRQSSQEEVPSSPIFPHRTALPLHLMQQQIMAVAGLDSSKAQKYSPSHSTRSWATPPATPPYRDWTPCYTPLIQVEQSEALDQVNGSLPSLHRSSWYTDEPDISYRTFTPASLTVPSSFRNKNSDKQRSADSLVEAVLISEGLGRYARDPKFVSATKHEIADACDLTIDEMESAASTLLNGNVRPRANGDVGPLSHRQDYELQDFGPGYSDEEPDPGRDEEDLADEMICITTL

FRET change, negative = inhibition, inactive:
C[C@H](NC(=O)c1nc[nH]c1C(=O)N[C@@H](Cc1ccccc1)C(=O)OC(C)(C)C)C(=O)OCc1ccccc1 10.4%
Cc1cc(-n2c(=O)c(C#N)cc3c(=O)n4ccccc4nc32)no1 473%
CSC1=NSC2=NC(=O)/C(=C/c3coc4ccc(O)cc4c3=O)C(=N)N12 380%
Nc1ccc(C#Cc2ccc3c(=O)c4ccccc4oc3c2)cc1 412%
Cc1cccn2c(=O)c3cc(C#N)c(=NC(=O)c4cccs4)n(CC(C)C)c3nc12 58.8%
COc1ccccc1NS(=O)(=O)c1cc(NC(=O)CCNC(C)=O)ccc1C 189%
Cc1cc(-c2nc3cccnc3s2)ccc1NS(=O)(=O)c1cccs1 91.9%
COc1ccc(Br)c(Cn2c(C)c(C(=O)NCc3ccc4c(c3)OCCO4)sc2=O)c1 3.45%
CC1=C(C(=O)N2CCN(c3cc(C)ccc3C)CC2)C2(CCCCC2)OC1=O 9.6%
CC(C)C(=O)Nc1sc2c(c1C(N)=O)CCN(Cc1ccccc1)C2 96.8%
Cc1ccc(NC(=O)Nc2ccnc(-c3cccnc3)n2)cc1 77.2%
Cc1cccn2c(=O)c3cc(C(=O)NCc4ccc(F)cc4)c(=N)n(CCCN4CCOCC4)c3nc12 90.3%
Clc1cccc(CN2CCN(Cc3nc(CCc4ccccc4)no3)CC2)c1 -34.4%
O=[N+]([O-])c1cccc(-c2n[nH]c(=S)n2-c2ccc(Br)cc2)c1 -27.8%
COc1ccc(CCNC(=O)CSc2cn(Cc3cccc(C)c3)c3ccccc23)cc1OC -2.31%
O=c1oc2c(CN3CCN(CCO)CC3)c(O)ccc2cc1-c1ccccn1 470%
